# Test results published in PubChem BioAssay AID1159580 (chemical genetic matrix, 2015).
# The whole screen tested about 5,500 compounds, of which about 2,000 (36%) were called active. Roughly 18% stayed inconclusive and do not appear here. This is one part of the list. Unmarked numbers belong to inactive results. Cut-off read from the data, not from the text of the source: active = normalized growth mostly below about 0.91 (no sharp cut-off); inconclusive = no clear call, values can overlap the other calls; inactive = mostly above about 0.92.
# Experiment: chemical genetic growth profiling, strain panel (AID 1159580);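 note: tested at 20 µM; growth read once vehicle control cultures reached saturation at 30 °C; 1 = growth at the plate median or of vehicle wells; lower values mean less growth of the strain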
# Conditions: S. cerevisiae deletion strains, growth OD
structure (smiles),measurement,setting,value
COc1ccc(/C=C/c2cc(O)cc(O)c2)cc1,normalized growth,"locus YJR043C, strain POL32, hits give low values",0.788 (active)
same,normalized growth,"locus YJR066W, strain TOR1, hits give low values",0.995
same,normalized growth,"locus YKL009W, strain mrt4, hits give low values",0.87 (active)
same,normalized growth,"locus YKL068W, hits give low values",0.982
same,normalized growth,"locus YKL085W, strain MDH1 (second series), hits give low values",0.946
same,normalized growth,"locus YKL085W, strain MDH1, hits give low values",0.946
same,normalized growth,"locus YKL160W, strain elf1, hits give low values",0.996
same,normalized growth,"locus YKR001C, strain vps1, hits give low values",0.608 (active)
same,normalized growth,"locus YKR026C, strain gcn3, hits give low values",1
same,normalized growth,"locus YKR091W, strain srl3, hits give low values",1
same,normalized growth,"locus YLL001W, strain dnm1, hits give low values",0.997
same,normalized growth,"locus YLL026W, hits give low values",1.01
same,normalized growth,"locus YLL041C, strain sdh2, hits give low values",1.01
same,normalized growth,"locus YLR027C, strain aat2, hits give low values",1
same,normalized growth,"locus YLR039C, strain RIC1, hits give low values",0.815
same,normalized growth,"locus YLR058C, strain SHM2, hits give low values",0.931
same,normalized growth,"locus YLR102C, strain apc9, hits give low values",0.966
same,normalized growth,"locus YLR113W, strain HOG1, hits give low values",0.966
same,normalized growth,"locus YLR221C, strain rsa3, hits give low values",0.999
same,normalized growth,"locus YLR258W, strain gsy2, hits give low values",0.996
same,normalized growth,"locus YLR262C, strain YPT6 (second series), hits give low values",0.991
same,normalized growth,"locus YLR262C, strain YPT6, hits give low values",0.686
same,normalized growth,"locus YLR268W, strain sec22, hits give low values",0.872 (active)
same,normalized growth,"locus YLR320W, strain mms22, hits give low values",0.991
same,normalized growth,"locus YLR330W, strain CHS5, hits give low values",0.84 (active)
same,normalized growth,"locus YLR342W, strain FKS1 (second series), hits give low values",0.785 (active)
same,normalized growth,"locus YLR342W, strain FKS1, hits give low values",1
same,normalized growth,"locus YLR357W, strain rsc2, hits give low values",0.95
same,normalized growth,"locus YLR370C, strain arc18, hits give low values",1.01
same,normalized growth,"locus YLR371W, strain rom2, hits give low values",0.793 (active)
same,normalized growth,"locus YLR384C, strain iki3, hits give low values",1.01
same,normalized growth,"locus YLR418C, strain cdc73, hits give low values",0.583 (active)
same,normalized growth,"locus YML016C, strain PPZ1, hits give low values",0.964
same,normalized growth,"locus YML032C, strain rad52, hits give low values",0.886 (active)
same,normalized growth,"locus YML120C, strain ndi1, hits give low values",0.997
same,normalized growth,"locus YML124C, strain tub3, hits give low values",0.972
same,normalized growth,"locus YMR058W, strain fet3, hits give low values",1
same,normalized growth,"locus YMR078C, strain ctf18, hits give low values",0.967
same,normalized growth,"locus YMR125W, strain sto1, hits give low values",1.01
same,normalized growth,"locus YMR129W, hits give low values",1.01
same,normalized growth,"locus YMR205C, strain PFK2, hits give low values",0.995
same,normalized growth,"locus YMR223W, strain ubp8, hits give low values",0.89 (active)
same,normalized growth,"locus YMR231W, strain pep5, hits give low values",0.992
same,normalized growth,"locus YMR263W, strain SAP30, hits give low values",0.883 (active)
same,normalized growth,"locus YMR307W, strain GAS1, hits give low values",0.663
same,normalized growth,"locus YNL067W, strain RPL9B, hits give low values",0.908
same,normalized growth,"locus YNL071W, strain lat1, hits give low values",1
same,normalized growth,"locus YNL153C, strain GIM3, hits give low values",0.931
same,normalized growth,"locus YNL183C, strain NPR1, hits give low values",0.977
same,normalized growth,"locus YNL209W, strain ssb2, hits give low values",1.01
same,normalized growth,"locus YNL233W, strain BNI4, hits give low values",0.823 (active)
same,normalized growth,"locus YNL248C, strain rpa49, hits give low values",0.999
same,normalized growth,"locus YNL250W, strain rad50, hits give low values",0.961
same,normalized growth,"locus YNL271C, strain bni1, hits give low values",0.945
same,normalized growth,"locus YNL298W, strain CLA4, hits give low values",0.928
same,normalized growth,"locus YNL307C, strain MCK1, hits give low values",0.857 (active)
same,normalized growth,"locus YNL322C, strain KRE1 (second series), hits give low values",1.01
same,normalized growth,"locus YNL322C, strain KRE1, hits give low values",0.945
same,normalized growth,"locus YNR049C, strain mso1, hits give low values",1.02
same,normalized growth,"locus YNR052C, strain pop2, hits give low values",0.914 (active)
same,normalized growth,"locus YOL012C, strain htz1",0.771
same,normalized growth,"locus YOL147C, strain pex11, hits give low values",0.868 (active)
same,normalized growth,"locus YOR001W, strain rrp6, hits give low values",1
same,normalized growth,"locus YOR061W, strain CKA2, hits give low values",0.941
same,normalized growth,"locus YOR069W, strain VPS5, hits give low values",0.927
same,normalized growth,"locus YOR070C, strain gyp1, hits give low values",1
same,normalized growth,"locus YOR080W, strain dia2, hits give low values",1
same,normalized growth,"locus YOR083W, strain WHI5, hits give low values",0.994
same,normalized growth,"locus YOR106W, strain vam3, hits give low values",0.956
same,normalized growth,"locus YOR136W, strain idh2, hits give low values",0.936
same,normalized growth,"locus YOR144C, strain elg1, hits give low values",0.932 (active)
same,normalized growth,"locus YOR184W, strain ser1, hits give low values",0.623 (active)
same,normalized growth,"locus YOR231W, strain MKK1, hits give low values",0.991
same,normalized growth,"locus YOR265W, strain rbl2, hits give low values",1.02
same,normalized growth,"locus YOR270C, strain vph1, hits give low values",0.998
same,normalized growth,"locus YOR290C, strain snf2, hits give low values",0.995
same,normalized growth,"locus YOR316C, strain cot1, hits give low values",0.961
same,normalized growth,"locus YPL051W, strain arl3, hits give low values",0.973
same,normalized growth,"locus YPL078C, strain atp4, hits give low values",0.998
same,normalized growth,"locus YPL106C, strain sse1, hits give low values",0.996
same,normalized growth,"locus YPL240C, strain hsp82, hits give low values",1.01
same,normalized growth,"locus YPL241C, strain CIN2, hits give low values",0.973
same,normalized growth,"locus YPL256C, strain CLN2, hits give low values",1.05
same,normalized growth,"locus YPR119W, strain clb2, hits give low values",0.964
same,normalized growth,"locus YPR141C, strain kar3, hits give low values",0.977
same,normalized growth,"locus YPR163C, strain tif3, hits give low values",0.842 (active)
same,normalized growth,"locus YPR167C, strain met16, hits give low values",0.969
same,normalized growth,"strain wtn01, hits give low values",0.838 (active)
